PubChem BioAssay (NCI)
This is part of a sample that, as a whole, favours compounds with a hit. Of some 79,000 tested, about 15% had one in any assay. Activity calls are given as the source filed them. Cut-off read from the data, not from the text of the source: active = growth inhibition above about 70%; inactive = the rest.

Tests used:
[1] = NCI Yeast Anticancer Drug Screen. Data for the rad50 strain (AID 155);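 note: 0% = growth of vehicle-only cultures of the same strain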; details: S. cerevisiae rad50 strain growth inhibition; at 50.0 µM; stronger effect = higher value
Summary of the method: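 Growth of the mutant yeast was measured after compound exposure and referenced to vehicle-treated cultures.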

[2] = NCI Yeast Anticancer Drug Screen. Data for the mec2-1 strain (AID 157); details: S. cerevisiae mec2-1 strain, at 50.0 µM, stronger effect = higher value
Summary of the method: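 Each compound was tested on mec2-1 yeast, a strain altered in DNA damage repair or cell cycle control. Growth inhibition is reported relative to vehicle.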

[3] = NCI Yeast Anticancer Drug Screen. Data for the sgs1 mgt1 strain (AID 161);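 note: 0% = growth of cultures given vehicle only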; details: S. cerevisiae sgs1 mgt1 strain, at 50.0 µM, stronger effect = higher value
Summary of the method: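 Inhibition of yeast growth, normalised to vehicle-treated controls, is reported for a strain bearing genetic alterations in DNA damage repair.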

[4] = NCI Yeast Anticancer Drug Screen. Data for the cln2 rad14 strain (AID 165);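 note: 0% = growth equal to vehicle treated cultures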; details: S. cerevisiae cln2 rad14 strain, at 50.0 µM, stronger effect = higher value
Summary of the method: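 Test compounds were added to cln2 rad14 yeast cultures; inhibition of growth was then determined by comparison with vehicle treatment.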

[5] = NCI Yeast Anticancer Drug Screen. Data for the bub3 strain (AID 167); details: S. cerevisiae bub3 mutant strain, at 50.0 µM, stronger effect = higher value
Summary of the method: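 Whole-cell yeast assay. The mutant strain was incubated with compounds, and growth inhibition was determined by comparison with vehicle-treated cells.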

[6] = NCI Yeast Anticancer Drug Screen. Data for the mlh1 rad18 strain (AID 175); details: S. cerevisiae mlh1 rad18 strain growth inhibition; at 50.0 µM; stronger effect = higher value
Summary of the method: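 Inhibition values reflect reduced growth of mutant yeast versus vehicle-treated controls following compound exposure; the mutations affect DNA damage repair.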

Measured: growth inhibition

Nc1ccc2cc(S(=O)(=O)O)ccc2c1
inactive: [1] 3.95% | [2] 14.9% | [3] -21.1% | [4] -3.95% | [5] 0.95% | [6] -6.05%

O=c1[nH]c2cc3[nH]c4ncccc4c(=O)c3cc2[nH]1
inactive: [1] -3.7% | [2] 0.15% | [3] -22.7% | [4] 8.15% | [5] -1.15% | [6] 21.3%

COc1ccccc1NC(=O)C1=C(C)NC(C)=C(C(=O)Nc2ccccc2OC)C1C1=CC=COC1
inactive: [1] -30.4% | [2] -12.8% | [3] -25.9% | [4] -1.1% | [5] 13.1% | [6] -15.5%

CCOc1cccc2c1N[S@@](=O)S2
inactive: [1] 4.85% | [2] -26.7% | [3] 11.5% | [4] 16.2% | [5] 7.8% | [6] 33.6%

O.O.O=c1cc(Cl)[nH]c(=O)[nH]1.[NH2-].[NH2-].[Pt+4]
inactive: [1] -21.9% | [2] -18.1% | [3] -2.4% | [4] -47.6% | [5] 2.65% | [6] 35.7%

C#CC(CCC)NC(C)(C)C (stereo unspecified)
inactive: [1] 31.7% | [2] -13.9% | [3] 7.35% | [4] -10.8% | [5] 1.95% | [6] 21.3%

OCCc1ccc2ccccc2c1
inactive: [1] 4.05% | [2] -5.95% | [3] 3.05% | [4] -9.3% | [5] 13.8% | [6] -1.15%

O=C1OCc2c[n+]([O-])ccc21
inactive: [1] -17.4% | [2] -9.2% | [3] -6.85% | [4] -30.2% | [5] 0.65% | [6] 4.35%

Cc1nn(C(=O)c2c(-c3ccccc3)noc2C)c(C)c1N=Nc1cc(C(F)(F)F)cc(C(F)(F)F)c1
inactive: [1] -6.2% | [2] -8.85% | [3] -2.9% | [4] 20.5% | [5] -2.7% | [6] 0.6%

CCN(CC)C(=O)C(C)=O
inactive: [1] 8.55% | [2] 1.6% | [3] -12.4% | [4] 12.9% | [5] 1.2% | [6] 12.9%

O=C1CC2CCCC23CC2(CCN13)OCCO2 (stereo unspecified)
inactive: [1] -3.15% | [2] 0.7% | [3] -0.3% | [4] -27.4% | [5] -2.3% | [6] 6.35%

O=C(O)CCC(CCC(=O)O)(C(=O)O)c1ccccc1
inactive: [1] -20.1% | [2] -6.5% | [3] -8.75% | [4] -42.1% | [5] -1.65% | [6] -7.8%

O=C1OC(C2OC(=O)C(=O)C2C(=O)c2ccccc2Cl)C(C(=O)c2ccccc2Cl)C1=O (stereo unspecified)
inactive: [1] 58.4% | [2] 23.9% | [3] 49.5% | [4] 19.1% | [5] 7.15% | [6] 53.5%

FC(F)(F)c1ccc(C=NC23CC4CC(CC(C4)C2)C3)cc1
inactive: [1] -8.85% | [2] -9% | [3] -16.2% | [4] -27.1% | [5] -18.9% | [6] -30.9%

O=[N+]([O-])c1ccc(N=Nc2ccc(N(CCO)CCO)cc2)cc1
inactive: [1] -5.7% | [2] -8.35% | [3] 24% | [4] 1.25% | [5] 20.2% | [6] 6.1%

S=c1nc[nH]c2nc(Cl)[nH]c12
inactive: [1] -5.45% | [2] -18.6% | [3] -21.6% | [4] -0.25% | [5] -26.6% | [6] 4%

O=C(Cn1nnc(N2CCCCC2)n1)N/N=C/c1ccccc1O
inactive: [1] -29.7% | [2] -42% | [3] -9% | [4] -10.8% | [5] -9.05% | [6] -29.3%

CCOc1ccc2nc3cc(I)ccc3c(N)c2c1
inactive: [1] 8.15% | [2] -24.2% | [3] 14.6% | [4] -10.3% | [5] -0.05% | [6] 27.1%

COC1(c2ccccc2)OC(=O)C(C)(C)c2ccccc21 (stereo unspecified)
inactive: [1] -5.1% | [2] 7.65% | [3] 14.2% | [4] 22.1% | [5] 13.9% | [6] 3.55%

CCCCCCCC(=O)Oc1ccccc1
inactive: [1] 14.1% | [2] -10.5% | [3] -0.75% | [4] -10% | [5] -2.3% | [6] -1.2%

Cc1ccc(CCS(=O)(=O)N=[N+]=[N-])cc1
inactive: [1] 1.45% | [2] -11.8% | [3] -8.95% | [4] -53.8% | [5] -20% | [6] -3.4%

O=C1CCCc2ccc([N+](=O)[O-])c(O)c21
inactive: [1] 11% | [2] 10.1% | [3] -2.55% | [4] 4.4% | [5] 9.8% | [6] 8.65%

CCC1CCN(CC)CC1
inactive: [1] 3.1% | [2] -37.4% | [3] 3.2% | [4] 1.8% | [5] -19.6% | [6] -4.1%

OC(CCc1ccco1)CCc1ccco1
inactive: [1] 19.9% | [2] 6.6% | [3] 11.5% | [4] 1.4% | [5] 10.7% | [6] 14.1%

c1cncc(CCc2ccncc2)c1
inactive: [1] -18.9% | [2] -60.9% | [3] -27.2% | [4] 12.3% | [5] -14.2% | [6] 18.6%

NNC(=O)c1csnn1
inactive: [1] -24.6% | [2] -22.6% | [3] -24.5% | [4] -25.4% | [5] -23.6% | [6] -7%

CCCCN(CCCC)CCC(O)c1cc(-c2ccc(Cl)c(Cl)c2)nc2c(Cl)cc(Cl)cc12 (stereo unspecified)
active: [1] 96.4% | [2] 95.5% | [4] 97.2% | [5] 90.3% | [6] 74.8%
inactive: [3] 6.85%

C/C=C/C(=O)Nc1cc(C(F)(F)F)ccc1Cl
inactive: [1] 26.6% | [2] -2.3% | [3] -44.5% | [4] 10.8% | [5] 1.4% | [6] 9.15%

NC(=O)OCC1CCCCC1OC(N)=O (stereo unspecified)
inactive: [1] 26.1% | [2] -17.4% | [3] -14.4% | [4] -92.7% | [5] -2.6% | [6] -10.4%

CCCCCCC1CCC(=O)CC1
inactive: [1] 31.9% | [2] 4.3% | [3] -14.6% | [4] -10.1% | [5] -7.3% | [6] 34.5%

O=C(N/N=C/c1ccccc1Cl)c1ccccc1
inactive: [1] -19.4% | [2] -1.25% | [3] -5.3% | [4] -7.55% | [5] -4.05% | [6] -9.6%

O=C(O)CCCC[P+](c1ccccc1)(c1ccccc1)c1ccccc1
inactive: [1] 21.1% | [2] 7.8% | [3] 13.5% | [4] 7.5% | [5] 35.3% | [6] 27.8%

CCN(CC)CCCn1cnc2ncccc2c1=O
inactive: [1] -12.3% | [2] -5.7% | [3] 8.8% | [4] 21% | [5] -9.2% | [6] -3.3%

NC(=O)NC(=O)/C=C/C(=O)O
inactive: [1] 3.75% | [2] -12.9% | [3] -4.15% | [4] -12.4% | [5] 9.7% | [6] -3.2%

CCCCCC/C=N/Nc1ccc([N+](=O)[O-])cc1[N+](=O)[O-]
inactive: [1] 1.65% | [2] -18.9% | [3] -11.2% | [4] -48.2% | [5] -6.95% | [6] -4.9%

CC(=O)NNC(=S)N/C=C(/C(=O)c1ccccc1)c1ccccc1
inactive: [1] -22.7% | [2] -9.45% | [3] -16.7% | [4] 3.75% | [5] -16.4% | [6] -6.9%

CN(C)c1c2c(oc(=O)c1Cl)-c1ccccc1OCC2
inactive: [1] -14.3% | [2] -12.8% | [3] -10.4% | [4] -4.85% | [5] -19.1% | [6] -17.6%

CCN(CC)C(=O)NCCCCCCNC(=O)N(CC)CC
inactive: [1] -20.2% | [2] -36.8% | [3] -27.8% | [4] -20% | [5] -29.2% | [6] -23.6%

CCOC(=O)C(NC(=O)NCc1ccc(F)cc1)C(F)(F)F (stereo unspecified)
inactive: [1] -46.7% | [2] 2.2% | [3] -31.5% | [4] 19.4% | [5] 51.9% | [6] -43.1%

CC(O)C(C)NC(C)C(C)O (stereo unspecified)
inactive: [1] 0.4% | [2] -0.35% | [3] -30.8% | [4] 15.3% | [5] 12.1% | [6] -2.85%

CC(=O)OC12c3ccccc3-c3ccccc3C1C1C(=O)N(C)C(=O)C12Cl (stereo unspecified)
inactive: [1] -13.4% | [2] -22.2% | [3] -12.2% | [4] 10.4% | [5] 36.5% | [6] 13.2%
